This passage reports outcome and AC50 results from PubChem BioAssay (EPA / NIEHS).

Calls of active or inactive are those of the source. The calls were made as follows: active = hit-call score of the fitted dose curve at least 0.9, where 1 is the maximum; inactive = score below 0.9.

This assay deals with X-box-binding protein 1 (Homo sapiens) (UniProt P17861). Put plainly: ATG_Xbp1_CIS: Attagene CIS-FACTORIAL HepG2 Assay for human X-box Binding Protein 1 (XBP1) (AID 2282972). As to conditions: HepG2 XBP1 cis-element reporter, Attagene multiplex; actives raise or lower the signal. On the procedure: ATG_CIS is a cell-based, multiplexed-readout assay that uses HepG2, a human liver cell line, with measurements taken at 24 hours after chemical dosing in a 24-well plate.ATG_Xbp1_CIS is one of 52 assay component(s) measured or calculated from the ATG_CIS assay. It is designed to make measurements of mRNA induction, a form of inducible reporter, as detected with fluorescence intensity signals by Reverse transcription polymerase chain reaction (RT-PCR) and Capillary electrophoresis technology.Data from the assay component ATG_Xbp1_CIS was analyzed into 1 assay endpoint. This assay endpoint, ATG_Xbp1_CIS, was analyzed with bidirectional fitting relative to DMSO as the negative control and baseline of activity. Using a type of inducible reporter, measures of mRNA for gain or loss-of-signal activity can be used to understand the reporter gene at the transcription factor-level as they relate to the gene XBP1. Furthermore, this assay endpoint can be referred to as a primary readout, because this assay has produced multiple assay endpoints where this one serves a reporter gene function. To generalize the intended target to other relatable targets, this assay endpoint is annotated to the dna binding intended target family, where the subfamily is basic leucine zipper.
Chain of X-box-binding protein 1 (Homo sapiens) (P17861 whole entry, looked up): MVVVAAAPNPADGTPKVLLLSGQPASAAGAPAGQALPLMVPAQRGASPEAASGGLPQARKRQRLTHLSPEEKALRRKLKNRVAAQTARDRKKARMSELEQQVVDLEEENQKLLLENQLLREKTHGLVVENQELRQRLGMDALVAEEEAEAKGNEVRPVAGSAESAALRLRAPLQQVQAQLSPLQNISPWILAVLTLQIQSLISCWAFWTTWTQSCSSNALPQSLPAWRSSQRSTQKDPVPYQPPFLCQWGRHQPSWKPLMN
Human liver HepG2 cells are transiently transfected with multiple reporter transcription units (MRTUs) in 6-well plates using FuGene 6 reagent (Roche; 3 ml FuGene/1 mg DNA). The MRTU constructs are regulated by a cis-regulating element (promoter). […] A major difference between the CIS and TRANS system is that in CIS activities of endogenous TFs are measured, whereas the TRANS assay evaluates changes in activities of exogenous, chimeric NR-Gal4 proteins. […] At the end of 24 hour incubation, total RNA was isolated using TriZol reagent (Invitrogen). The isolated RNA is then reverse-transcribed using oligo(dT) primer and Mo-MLV reverse transcriptase (Invitrogen) with DNAse I (Ambion) treatment for 30 min. The one-tenth of the produced cDNA was amplified by PCR using Taq DNA polymerase (Invitrogen) and two reporter sequence-specific primers. The PCR products were fluorescently labeled by primer extension with 6-arboxyfluorescein (6-FAM) 5'-labeled reporter sequence-specific primer (2 min at 95 C, 20 s at 68 C and 10 min at 72 C) and these products were digested with 5U of HpaI (New England Biolabs) for 2h at 37 C. The fragments were purified using Qiaquick PCR columns (Qiagen), analyzed on an ABI 3130xL genetic analyzer (Applied Biosystems) with peak positions identified by using a set of X-rhodamine (ROX)-labeled MapMarker1000 molecular weight standards (BioVentures). The raw capillary electrophoresis data was processed using Attagraph software (Attagene).
Consider `O=S(=O)(O)c1cccc2ccccc12`, for which the result was inactive. Still for that read-out and setting: to `C=C(C)C(=O)OCC1CCCO1` (stereo not given) belongs “inactive”; to `O=C(CC(C(=O)OC1CCCCC1)S(=O)(=O)O)OC1CCCCC1` (stereo not given), “inactive”; to `CC/C=C\CCO`, “inactive”. Take `C=CN1CCCCCC1=O`: the outcome was inactive. For `CCOC(=O)c1ccccc1`, the outcome was inactive. Regarding `COc1ccc2ccccc2c1`, the molecule was called inactive. As for `COC(OC)C(C)c1ccccc1` (stereo not given), the outcome was inactive. `CCCCCCCCCCCCCCCCCC[N+](C)(C)C`: the molecule was called inactive. Turning to `Nc1nnc(-c2ccc([N+](=O)[O-])o2)o1`, the result was inactive. With `O=C(O)Cc1c[nH]c2ccccc12`, the outcome was inactive. For the molecule `CN1CCCC1`, the molecule was classed as inactive.

Turning to `O=C(Oc1ccccc1)c1ccccc1`, the outcome was inactive. Take `C[C@H]1C[C@H]2[C@@H]3CCC4=CC(=O)C=C[C@]4(C)[C@@]3(F)[C@@H](O)C[C@]2(C)[C@@]1(O)C(=O)CO`: the AC50 (as a rule, the concentration giving half of the maximal activity seen) was 158 µM (active). Turning to `CCCCCCCC#N`, the molecule was called inactive. For `Oc1cccc2ccccc12`, the molecule was classed as inactive. On to `c1cc[c]([Bi]([c]2ccccc2)[c]2ccccc2)cc1`, for which the molecule was classed as inactive. Same read-out and setting: to `Cc1ccccc1S(N)(=O)=O` belongs “inactive”.

Take `CCCC(=O)OC/C=C(\C)CCC=C(C)C`: the result was inactive. In the case of `CCCCCCCCCC/C=C/C1CC(=O)OC1=O` (stereo not given), the outcome was inactive.

As to `CC(C)=CCOC(=O)c1ccccc1`, the molecule was called inactive. As for `CO[Si](CCCNCCN)(OC)OC`, the molecule was called inactive. The same measure, in the same setting: in the case of `CC(C)n1c(/C=C/[C@@H](O)C[C@@H](O)CC(=O)O)c(-c2ccc(F)cc2)c2ccccc21` it was “inactive”; in that of `COc1c2occc2cc2ccc(=O)oc12`, “inactive”. `c1cc(N(CC2CO2)CC2CO2)ccc1Cc1ccc(N(CC2CO2)CC2CO2)cc1` (stereo not given): the concentration at half-maximal activity (AC50) was 6.26 µM (active). Take `CCCCCC1CCCC(=O)O1` (stereo not given): the outcome was inactive.

As for `CC(=O)c1nccs1`, the result was inactive. Still for that read-out and setting: in the case of `CC(C)(Oc1ccc(Cl)cc1)C(=O)O` it was “inactive”. With `CC/C=C/CCO`, the result was inactive. Take `CN(C)N=Nc1ccccc1`: the result was inactive. Consider `COCCCN`, for which the molecule was called inactive.

As for `O=[N+]([O-])c1ccc2nc[nH]c2c1`, the result was inactive. On to `CC1=C(CC(=O)O)c2cc(F)ccc2/C1=C\c1ccc(S(C)=O)cc1` (stereo not given), for which the call was inactive. The same measure, in the same setting: in the case of `CCc1cc(C(N)=S)ccn1` it was “inactive”; in that of `CC=CC(=O)O`, “inactive”; in that of `C=C(C)C(=O)OCCCCCC`, “inactive”. Turning to `CC/C=C\CC/C=C/C(OCC)OCC`, the call was inactive.

As for `O=C(O)c1nc(Cl)c(Cl)c(Cl)c1Cl`, the molecule was called inactive. Consider `O=C(c1ccccc1)c1ccccc1O`, for which the molecule was called inactive. `Cc1cc2nc3c(=O)[nH]c(=O)nc-3n(C[C@H](O)[C@H](O)[C@H](O)CO)c2cc1C`: the molecule was called inactive.
